PubChem BioAssay (EPA / NIEHS)
Where “and” joins values, the source holds several entries; their conditions need not be identical. Equal values may be shown once. Calls of active or inactive are those of the source. How the source made its calls: active means hit-call score of the fitted dose curve at least 0.9, where 1 is the maximum; inactive means score below 0.9.

Legend:
[1] = read-out: Interleukin-6 (IL6), IL6 (gene 3569); experiment: BSK_CASM3C_IL6: BioMAP Diversity Plus: CASM3C Assay for Interleukin-6 (IL6) Biomarker Activity for (AID 2283040); conditions: primary human coronary artery smooth muscle cells; actives raise or lower the signal
[2] = read-out: Tissue plasminogen activator (tPA), PLAT (gene 5327); experiment: BSK_BE3C_tPA: BioMAP Diversity Plus: BE3C Assay for Tissue plasminogen activator (tPA) Biomarker Activity (AID 2283041); conditions: primary human bronchial epithelial cells; actives raise or lower the signal
Summary of the method: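 Gain- or loss-of-signal in tPA, measured by ELISA, derived by bidirectional fitting against DMSO. Cells: human primary bronchial epithelial; read at 24 h after chemical dosing.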

[3] = read-out: Interleukin-8 (IL8), CXCL8 (gene 3576); experiment: BSK_CASM3C_IL8: BioMAP Diversity Plus: CASM3C Assay for Interleukin-8 (IL8) Biomarker Activity (AID 2283042); conditions: primary human coronary artery smooth muscle cells; actives raise or lower the signal;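 further: IL-8 protein level quantified by ELISA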
[4] = read-out: Human Leukocyte Antigen - DR isotype (HLADR), HLA-DRA (gene 3122); experiment: BSK_CASM3C_HLADR: BioMAP Diversity Plus: CASM3C Assay for Human Leukocyte Antigen - DR isotype (HLADR) Biomarker Activity (AID 2283043); conditions: primary human coronary artery smooth muscle cells; actives raise or lower the signal;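 further: cell-surface HLA-DR protein level quantified by ELISA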
[5] = read-out: Macrophage colony-stimulating factor (MCSF), CSF1 (gene 1435); experiment: BSK_CASM3C_MCSF: BioMAP Diversity Plus: CASM3C Assay for Macrophage colony-stimulating factor (MCSF) Biomarker Activity (AID 2283044); conditions: primary human coronary artery smooth muscle cells; actives raise or lower the signal;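 further: M-CSF protein amount quantified by ELISA after 24 h exposure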
[6] = read-out: Low-density lipoprotein receptor (LDLR), LDLR (gene 3949); experiment: BSK_CASM3C_LDLR: BioMAP Diversity Plus: CASM3C Assay for Low-density lipoprotein receptor (LDLR) Biomarker Activity (AID 2283045); conditions: primary human coronary artery smooth muscle cells; actives raise or lower the signal;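 further: LDLR protein level on the cell surface quantified by ELISA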
[7] = read-out: Monocyte Chemoattractant Protein-1 (MCP1), CCL2 (gene 6347); experiment: BSK_CASM3C_MCP1: BioMAP Diversity Plus: CASM3C Assay for Monocyte Chemoattractant Protein-1 (MCP1) Biomarker Activity (AID 2283046); conditions: primary human coronary artery smooth muscle cells; actives raise or lower the signal;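 further: MCP-1 level quantified by ELISA 24 h after dosing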
[8] = BSK_CASM3C_Proliferation: Cell Proliferation Assessment in the BioMAP Diversity Plus: CASM3C Assay (AID 2283047); conditions: primary human coronary artery smooth muscle cells;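 further: sulforhodamine B total protein stain as relative cell number at 560 nm; sub-confluent cells exposed 48 h before staining; fitted both ways against DMSO so gain or loss of cell number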
[9] = read-out: Monokine induced gamma interferon (MIG), CXCL9 (gene 4283); experiment: BSK_CASM3C_MIG: BioMAP Diversity Plus: CASM3C Assay for Monokine induced gamma interferon (MIG) Biomarker Activity (AID 2283048); conditions: primary human coronary artery smooth muscle cells; actives raise or lower the signal;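 further: MIG protein level measured by ELISA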
[10] = read-out: serum amyloid A (SAA), SAA1 (gene 6288); experiment: BSK_CASM3C_SAA: BioMAP Diversity Plus: CASM3C Assay for serum amyloid A (SAA) Biomarker Activity (AID 2283049); conditions: primary human coronary artery smooth muscle cells; actives raise or lower the signal;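 further: SAA protein level quantified by ELISA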
[11] = BSK_CASM3C_SRB: Viability Assessment in the BioMAP Diversity Plus: CASM3C Assay (AID 2283050); conditions: primary human coronary artery smooth muscle cells;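 further: total protein by SRB staining as cytotoxicity measure in parallel cultures; cells exposed to compound for 24 h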
[12] = read-out: Thrombomodulin, THBD (gene 7056); experiment: BSK_CASM3C_Thrombomodulin: BioMAP Diversity Plus: CASM3C Assay for Thrombomodulin Biomarker Activity (AID 2283051); conditions: primary human coronary artery smooth muscle cells; actives raise or lower the signal;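 further: thrombomodulin protein level measured by ELISA 24 h after dosing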
[13] = read-out: Tissue Factor, F3 (gene 2152); experiment: BSK_CASM3C_TissueFactor: BioMAP Diversity Plus: CASM3C Assay for Tissue Factor Biomarker Activity (AID 2283052); conditions: primary human coronary artery smooth muscle cells; actives raise or lower the signal;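 further: cell surface tissue factor protein level read by ELISA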
[14] = read-out: Interferon-gamma inducible Protein 10 (IP10), CXCL10 (gene 3627); experiment: BSK_hDFCGF_IP10: BioMAP Diversity Plus: hDFCGF Assay for Interferon-gamma inducible Protein 10 (IP10) Biomarker Activity (AID 2283053); conditions: primary human foreskin fibroblasts; actives raise or lower the signal
Summary of the method: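 Cells: human dermal foreskin fibroblasts. Exposure: 24 h post-dosing. Detection: IP-10 ELISA, with values expressed against DMSO controls and fitted in both directions.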

[15] = read-out: Urokinase-type plasminogen activator receptor (uPAR), PLAUR (gene 5329); experiment: BSK_CASM3C_uPAR: BioMAP Diversity Plus: CASM3C Assay for Urokinase-type plasminogen activator receptor (uPAR) Biomarker Activity (AID 2283054); conditions: primary human coronary artery smooth muscle cells; actives raise or lower the signal;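 further: cell-surface uPAR protein level quantified by ELISA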
[16] = read-out: Vascular cell adhesion molecule 1 (VCAM1), VCAM1 (gene 7412); experiment: BSK_CASM3C_VCAM1: BioMAP Diversity Plus: CASM3C Assay for Vascular cell adhesion molecule 1 (VCAM1) Biomarker Activity (AID 2283055); conditions: primary human coronary artery smooth muscle cells; actives raise or lower the signal;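 further: VCAM-1 protein level quantified by ELISA on the cells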
[17] = read-out: Collagen III, COL3A1 (gene 1281); experiment: BSK_hDFCGF_CollagenIII: BioMAP Diversity Plus: hDFCGF Assay for Collagen III Biomarker Activity (AID 2283056); conditions: primary human foreskin fibroblasts; actives raise or lower the signal
Summary of the method: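 Cells: human foreskin fibroblasts, primary. Dosing followed by 24 h incubation, then ELISA for collagen III. Both increases and decreases scored relative to DMSO.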

[18] = read-out: Epidermal growth factor receptor (EGFR), EGFR (gene 1956); experiment: BSK_hDFCGF_EGFR: BioMAP Diversity Plus: hDFCGF Assay for Epidermal growth factor receptor (EGFR) Biomarker Activity (AID 2283057); conditions: primary human foreskin fibroblasts; actives raise or lower the signal
Summary of the method: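 Dosing human primary skin fibroblasts, then measuring surface EGFR by ELISA at 24 h, gives the endpoint; gains and losses relative to DMSO were fitted in both directions.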

[19] = read-out: Interleukin-8 (IL8), CXCL8 (gene 3576); experiment: BSK_hDFCGF_IL8: BioMAP Diversity Plus: hDFCGF Assay for Interleukin-8 (IL8) Biomarker Activity (AID 2283058); conditions: primary human foreskin fibroblasts; actives raise or lower the signal
Summary of the method: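 IL-8 levels from compound-treated primary human fibroblasts were read by ELISA at 24 h, with DMSO serving as baseline for bidirectional fitting.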

[20] = BSK_hDFCGF_Proliferation: Cell Proliferation Assessment in the BioMAP Diversity Plus: hDFCGF Assay (AID 2283059); conditions: primary human foreskin fibroblasts;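 further: curves fitted for both rise and fall of signal versus DMSO baseline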
Summary of the method: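 Sub-confluent human foreskin fibroblast cultures receive test chemical […]. Relative cell number is quantified by sulforhodamine B staining (0.1%, after 10% TCA fixation) at 560 nm, with bidirectional fitting referenced to DMSO.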

Measured: AC50

CCN(CC)c1ccc(C=O)c(O)c1
active: [20] 30.4 µM
inactive: [1] | [2] | [3] | [4] | [5] | [6] | [7] | [8] | [9] | [10] | [11] | [12] | [13] | [14] | [15] | [16] | [17] | [18] | [19]

CCOC(=O)CC(=O)C(F)(F)C(F)(F)F
inactive: [1] | [2] | [3] | [4] | [5] | [6] | [7] | [8] | [9] | [10] | [11] | [12] | [13] | [14] | [15] | [16] | [17] | [18] | [19] | [20]

CCN(CC)c1ccc(N=Nc2ccccc2)cc1
inactive: [1] | [3] | [5] | [6] | [9] | [10] | [13] | [14] | [15] | [18] | [19]
active: [2] 27.7 µM | [4] 31.9 µM | [7] 4.07 µM | [8] 8.48 µM | [11] 20 µM | [12] 11.3 µM | [16] 3.04 µM | [17] 3.65 µM | [20] 8.62 µM

Cc1cc(O)c(C(C)(C)C)cc1C(C)(C)C
inactive: [18] | [19]
active: [1] 5.61 µM | [2] 5.21 µM | [3] 8.77 µM | [4] 3.5 µM | [5] 4.59 µM | [6] 5.37 µM | [7] 5.83 µM | [8] 3.85 µM | [9] 12.5 µM | [10] 4.22 µM | [11] 4.99 µM | [12] 12 µM | [13] 3.61 µM | [14] 6.51 µM | [15] 8.38 µM | [16] 4.81 µM | [17] 1.92 µM | [20] 1.78 µM

OC(O)C(F)(F)C(F)(F)F
inactive: [1] | [2] | [3] | [4] | [5] | [6] | [7] | [8] | [9] | [10] | [11] | [12] | [13] | [14] | [15] | [16] | [17] | [18] | [19] | [20]

O=C=Nc1cccc2c(N=C=O)cccc12
inactive: [1] | [2] | [3] | [4] | [5] | [6] | [7] | [8] | [9] | [10] | [11] | [12] | [13] | [14] | [15] | [16] | [17] | [18] | [19] | [20]

O=C1C=CC(=O)N1c1ccc(Cc2ccc(N3C(=O)C=CC3=O)cc2)cc1
inactive: [12] | [18] | [19]
active: [1] 9.64 µM | [2] 3.46 µM | [3] 11 µM | [4] 2.88 µM | [5] 5.07 µM | [6] 2.03 µM | [7] 4.19 µM | [8] 0.688 µM | [9] 5.42 µM | [10] 3.21 µM | [11] 4.31 µM | [13] 3.35 µM | [14] 2.58 µM | [15] 5.3 µM | [16] 2.94 µM | [17] 4.09 µM | [20] 0.162 µM

NC(=O)C(F)(F)C(F)(F)C(F)(F)F
inactive: [1] | [2] | [3] | [4] | [5] | [6] | [7] | [8] | [9] | [10] | [11] | [12] | [13] | [14] | [15] | [16] | [17] | [18] | [19] | [20]

CCN=C1C=CC(=C(c2ccc(N(CC)CC)cc2)c2ccc(N(CC)CC)cc2)c2ccccc21
active: [2] 1.54 µM and 976 nM | [4] 4.2 µM and 3.11 µM | [5] 5.89 µM and 2.3 µM | [7] 4.84 µM and 4.54 µM | [8] 1.09 µM and 1.31 µM | [9] 5.1 µM and 5.25 µM | [10] 371 nM and 1.07 µM | [11] 5.3 µM and 5.29 µM | [12] 1.03 µM and 1.42 µM | [13] 149 nM and 1.21 µM | [14] 1.52 µM and 1.32 µM | [15] 3.87 µM and 3.2 µM | [16] 5.39 µM and 2.81 µM | [17] 1.15 µM and 1.3 µM | [19] 2.89 µM and 2.29 µM | [20] 180 nM and 151 nM
inactive: [1] | [3] | [6] | [18]

CCOC(C=C(C)CCC=C(C)C)OCC
active: [1] 20 µM | [4] 20 µM | [5] 20 µM | [6] 10.3 µM | [7] 28.9 µM | [8] 33.7 µM | [9] 34.4 µM | [11] 32.1 µM | [13] 28.6 µM | [14] 29.8 µM | [15] 31.4 µM | [16] 25.7 µM | [17] 29 µM | [20] 32.2 µM
inactive: [2] | [3] | [10] | [12] | [18] | [19]
